The term AC50 denotes the midpoint of the concentration-response curve, whichever way the signal moves.

Active and inactive are the calls of the source. Rule for the calls: active = hit-call score of the fitted dose curve at least 0.9, where 1 is the maximum; inactive = score below 0.9.

Experimental findings from PubChem BioAssay (EPA / NIEHS) are described below.

A short description of this assay: ATG_TA_CIS: Attagene CIS-FACTORIAL HepG2 Assay for human TA Basal Promoter (AID 2282964). The conditions noted are these: HepG2 Attagene CIS-factorial TA basal promoter reporter; actives raise or lower the signal. Here is the method: ATG_CIS is a cell-based, multiplexed-readout assay that uses HepG2, a human liver cell line, with measurements taken at 24 hours after chemical dosing in a 24-well plate.ATG_TA_CIS is one of 52 assay component(s) measured or calculated from the ATG_CIS assay. It is designed to make measurements of mRNA induction, a form of inducible reporter, as detected with fluorescence intensity signals by Reverse transcription polymerase chain reaction (RT-PCR) and Capillary electrophoresis technology.Data from the assay component ATG_TA_CIS was analyzed into 1 assay endpoint. This assay endpoint, ATG_TA_CIS, was analyzed with bidirectional fitting relative to DMSO as the negative control and baseline of activity. Using a type of inducible reporter, measures of mRNA for gain or loss-of-signal activity can be used to understand the background control at the transcription factor-level as they relate to the gene . Furthermore, this assay endpoint can be referred to as a secondary readout, because this assay has produced multiple assay endpoints where this one serves a background control function. To generalize the intended target to other relatable targets, this assay endpoint is annotated to the background measurement intended target family, where the subfamily is internal marker.
Human liver HepG2 cells are transiently transfected with multiple reporter transcription units (MRTUs) in 6-well plates using FuGene 6 reagent (Roche; 3 ml FuGene/1 mg DNA). The MRTU constructs are regulated by a cis-regulating element (promoter). […] A major difference between the CIS and TRANS system is that in CIS activities of endogenous TFs are measured, whereas the TRANS assay evaluates changes in activities of exogenous, chimeric NR-Gal4 proteins. […] At the end of 24 hour incubation, total RNA was isolated using TriZol reagent (Invitrogen). The isolated RNA is then reverse-transcribed using oligo(dT) primer and Mo-MLV reverse transcriptase (Invitrogen) with DNAse I (Ambion) treatment for 30 min. The one-tenth of the produced cDNA was amplified by PCR using Taq DNA polymerase (Invitrogen) and two reporter sequence-specific primers. The PCR products were fluorescently labeled by primer extension with 6-arboxyfluorescein (6-FAM) 5'-labeled reporter sequence-specific primer (2 min at 95 C, 20 s at 68 C and 10 min at 72 C) and these products were digested with 5U of HpaI (New England Biolabs) for 2h at 37 C. The fragments were purified using Qiaquick PCR columns (Qiagen), analyzed on an ABI 3130xL genetic analyzer (Applied Biosystems) with peak positions identified by using a set of X-rhodamine (ROX)-labeled MapMarker1000 molecular weight standards (BioVentures). The raw capillary electrophoresis data was processed using Attagraph software (Attagene).
On to `CNC`, for which the result was inactive.

As to `c1ccc(N=NNc2ccccc2)cc1`, the outcome was inactive.

As for `Nc1ncc([N+](=O)[O-])s1`, the compound was called inactive.

Turning to `Clc1ccc(COC(Cn2ccnc2)c2ccc(Cl)cc2Cl)cc1` (stereo not given), the compound was classed as inactive.

In the case of `Cc1ccccc1C(=O)Nc1cccc(OC(C)C)c1`, the compound was called inactive.

As for `N#CCCO`, the outcome was inactive.

Regarding `N#Cc1ccccn1`, the outcome was inactive.

Regarding `C=CC(=O)OCCCCCC(C)C`, the compound was classed as inactive.

With `Nc1ccc(-c2ccc(N)c(Cl)c2)cc1Cl`, the compound was classed as inactive.

Regarding `O=C(O)C(Cl)(Cl)Cl`, the result was inactive.

As to `ClC1(Cl)C2(Cl)C3(Cl)C4(Cl)C(Cl)(Cl)C5(Cl)C3(Cl)C1(Cl)C5(Cl)C24Cl` (stereo not given), the call was inactive.

As to `O=C(O)Cc1ccccc1`, the compound was classed as inactive.

Turning to `Nc1cccc(Cl)c1`, the compound was classed as inactive.

In the case of `O=C(Nc1ccc2[nH]ccc2c1)c1cc2cc(F)ccc2n1Cc1cccc(F)c1`, the AC50 was 14 µM (active).

`C(=NC1CCCCC1)=NC1CCCCC1`: the compound was called inactive.

For the compound `O=CC=O`, the result was inactive.

Regarding `Clc1nc(Cl)nc(Cl)n1`, the call was inactive.

As for `Cc1cc(=O)[nH]o1`, the compound was classed as inactive.

`O=C(c1ccccc1)C(Cl)Cl`: the call was inactive.

For `CN(C)P(=O)(N(C)C)N(C)C`, the outcome was inactive.

Consider `O=C(NCO)NCO`, for which the call was inactive.

For the compound `Nc1ccc(N=Nc2ccc(-c3ccc(N=Nc4c(S(=O)(=O)O)cc5cc(S(=O)(=O)O)c(N=Nc6ccccc6)c(O)c5c4N)cc3)cc2)c(N)c1`, the compound was classed as inactive.

With `CCCCCCCCC(=O)NCc1ccc(O)c(OC)c1`, the outcome was inactive.

For the compound `O=C(Cc1ccccc1)c1ccccc1`, the call was inactive.

For the compound `COC(=O)c1sccc1S(=O)(=O)NC(=O)Nc1nc(C)nc(OC)n1`, the call was inactive.

For the compound `c1cc[c]([Hg][c]2ccccc2)cc1`, the outcome was inactive.

On to `CCOC(=O)Nc1cccc(OC(=O)Nc2ccccc2)c1`, for which the compound was called inactive.

As for `CCC(=O)C(CC(C)N(C)C)(c1ccccc1)c1ccccc1` (stereo not given), the call was inactive.

In the case of `Oc1ccc(-c2ccccc2)cc1`, the outcome was inactive.

As to `CC12CC1(C)C(=O)N(c1cc(Cl)cc(Cl)c1)C2=O` (stereo not given), the compound was classed as inactive.

As to `COP(=O)(OC)OC`, the result was inactive.

Take `C[C@H]1O[C@@H](O[C@H]2[C@@H](O)C[C@H](O[C@H]3[C@@H](O)C[C@H](O[C@H]4CC[C@@]5(C)[C@H](CC[C@@H]6[C@@H]5CC[C@]5(C)[C@@H](C7=CC(=O)OC7)CC[C@]65O)C4)O[C@@H]3C)O[C@@H]2C)C[C@H](O)[C@@H]1O`: the compound was classed as inactive.

As for `CC(C#N)CCC#N` (stereo not given), the compound was classed as inactive.

With `CCC(C)c1cccc(C(C)CC)c1O` (stereo not given), the call was inactive.

`CC(=O)OC(c1ccccc1)C(Cl)(Cl)Cl` (stereo not given): the compound was called inactive.

For the compound `Clc1ccc(C2(Cn3cncn3)CC(Br)CO2)c(Cl)c1` (stereo not given), the call was inactive.

For `CCC[CH2][Sn]([CH2]CCC)([CH2]CCC)[O]C(=O)c1ccccc1`, the call was inactive.

`NNC(=S)NN`: the compound was called inactive.

For `O=c1[nH]c(=O)[nH]c(=O)[nH]1`, the compound was called inactive.

In the case of `CCCCCCCCCl`, the outcome was inactive.
